# Activity calls are given as the source filed them.
# Legend:
# [1] = tested on: Plasmodium falciparum Sir2 (PF13_0152, Sir2A); experiment: pfSir2 binders on small-molecule microarrays, primary screen, biochemical, small-molecule microarray, 635 nm fluorescence (AID 1098); details: small-molecule microarray binding, fluorescence 635 nm; higher = more signal;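 further: score merges spot fluorescence intensity with its signal-to-noise ratio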
# [2] = small-molecule microarray binders of probe aDKK1, primary screen, biochemical, biotinylated probe, 635/667 nm fluorescence (AID 1099); details: higher = more signal;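 further: score merges 667nm spot fluorescence with signal to noise across triplicate slides; reference of the scale not given here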
# [3] = small-molecule microarray binders of probe aCHRDL2, primary screen, biochemical, biotinylated probe, 635/667 nm fluorescence (AID 1100); details: higher = more signal
# [4] = splicing luciferase reporter signal modulators, primary screen, spliceosome inhibition project, cell-based, HEK293, splice +/- reporter (AID 1101); details: luminescence, 24 h, higher = more signal, called active from +8 up or from −8 down;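 further: HEK293 cells carrying a splicing-competent luciferase reporter gene; test concentration not given here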
# [5] = biological target: Fibroblast growth factor 10 (Homo sapiens) (UniProt O15520); experiment: FGF10 binders on small-molecule microarrays, primary screen, biochemical, small-molecule microarray, 635 nm fluorescence (AID 1102); details: FGF10 binding, fluorescence 635 nm, higher = more signal
# [6] = tested on: glycogen synthase kinase-3 (GSK3A per assay name; protocol says GSK3B); experiment: GSK3 binders on small-molecule microarrays, primary screen, biochemical, small-molecule microarray, 635 nm fluorescence, GSK3A (AID 1103); details: small-molecule microarray binding, fluorescence 635 nm; higher = more signal; further: the record names both GSK3A and GSK3B
# [7] = biological target: Epidermal growth factor receptor (Homo sapiens) (UniProt P00533); experiment: EGFR binders on small-molecule microarrays, primary screen, biochemical, small-molecule microarray, 635 nm fluorescence (AID 1104); details: EGFR binding, higher = more signal;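 further: score merges 667 nm emission intensity with spot signal to noise over triplicate slides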
# [8] = biological target: Follistatin-related protein 3 (Homo sapiens) (UniProt O95633); experiment: FSTL3 binders on small-molecule microarrays, primary screen, biochemical, small-molecule microarray, 635 nm fluorescence (AID 1105); details: FSTL3 binding, higher = more signal;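 further: score merges emission near 667 nm and signal to noise per printed spot across three slides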
# [9] = biological target: Dickkopf-related protein 1 (Homo sapiens) (UniProt O94907); experiment: DKK1 binders on small-molecule microarrays, primary screen, biochemical, small-molecule microarray, 635 nm fluorescence scan (AID 1106); details: DKK1 binding, higher = more signal;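 further: score merges emission near 667 nm with signal to noise over three replicate slides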
# [10] = tested on: Inhibin beta A chain (activin A); experiment: INHBA (activin A) binders on microarrays, primary screen, biochemical, small-molecule microarray, 635 nm fluorescence scan (AID 1107); details: small-molecule microarray binding, higher = more signal;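 further: mouse activin A protein probed at 4.33 µg/mL on printed slides; score merges bound-protein fluorescence near 667 nm with spot signal-to-noise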
# Chain of Epidermal growth factor receptor (Homo sapiens) (P00533 whole entry, looked up): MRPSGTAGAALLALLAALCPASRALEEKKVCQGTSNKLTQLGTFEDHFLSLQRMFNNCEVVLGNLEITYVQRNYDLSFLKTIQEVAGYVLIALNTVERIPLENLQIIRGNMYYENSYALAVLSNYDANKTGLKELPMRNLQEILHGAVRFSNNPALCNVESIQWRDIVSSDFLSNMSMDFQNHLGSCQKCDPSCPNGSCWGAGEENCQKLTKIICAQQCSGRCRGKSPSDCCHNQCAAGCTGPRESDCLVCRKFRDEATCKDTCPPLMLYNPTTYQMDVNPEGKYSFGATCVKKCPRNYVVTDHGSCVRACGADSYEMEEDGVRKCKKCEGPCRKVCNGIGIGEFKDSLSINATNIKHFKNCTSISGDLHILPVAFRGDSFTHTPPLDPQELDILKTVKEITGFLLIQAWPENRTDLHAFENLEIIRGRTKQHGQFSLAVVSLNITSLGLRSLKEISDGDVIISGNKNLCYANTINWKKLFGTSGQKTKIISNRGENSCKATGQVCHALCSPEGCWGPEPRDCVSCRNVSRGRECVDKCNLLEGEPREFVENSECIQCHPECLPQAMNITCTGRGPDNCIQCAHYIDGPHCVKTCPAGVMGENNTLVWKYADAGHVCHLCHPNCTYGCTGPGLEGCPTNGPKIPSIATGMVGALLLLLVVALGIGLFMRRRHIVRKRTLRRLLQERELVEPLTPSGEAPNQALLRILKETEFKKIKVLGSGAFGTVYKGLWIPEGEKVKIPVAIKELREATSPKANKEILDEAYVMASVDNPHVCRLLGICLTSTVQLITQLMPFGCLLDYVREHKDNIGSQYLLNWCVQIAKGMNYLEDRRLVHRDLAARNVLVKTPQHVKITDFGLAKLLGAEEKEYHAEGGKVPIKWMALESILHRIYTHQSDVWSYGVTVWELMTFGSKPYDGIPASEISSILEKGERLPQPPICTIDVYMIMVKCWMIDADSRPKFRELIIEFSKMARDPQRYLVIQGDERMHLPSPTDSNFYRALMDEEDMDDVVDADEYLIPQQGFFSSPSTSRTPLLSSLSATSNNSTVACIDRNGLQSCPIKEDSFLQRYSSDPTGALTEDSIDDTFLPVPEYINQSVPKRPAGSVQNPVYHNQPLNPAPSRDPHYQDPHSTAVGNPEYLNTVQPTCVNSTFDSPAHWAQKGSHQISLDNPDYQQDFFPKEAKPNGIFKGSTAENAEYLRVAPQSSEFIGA
# Chain of Fibroblast growth factor 10 (Homo sapiens) (O15520 whole entry, looked up): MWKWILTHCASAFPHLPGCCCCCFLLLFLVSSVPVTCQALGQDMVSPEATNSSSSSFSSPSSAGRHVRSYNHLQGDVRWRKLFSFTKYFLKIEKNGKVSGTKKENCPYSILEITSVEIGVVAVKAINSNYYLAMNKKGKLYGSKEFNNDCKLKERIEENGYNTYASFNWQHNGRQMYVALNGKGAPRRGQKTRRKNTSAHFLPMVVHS
# Chain of Dickkopf-related protein 1 (Homo sapiens) (O94907 whole entry, looked up): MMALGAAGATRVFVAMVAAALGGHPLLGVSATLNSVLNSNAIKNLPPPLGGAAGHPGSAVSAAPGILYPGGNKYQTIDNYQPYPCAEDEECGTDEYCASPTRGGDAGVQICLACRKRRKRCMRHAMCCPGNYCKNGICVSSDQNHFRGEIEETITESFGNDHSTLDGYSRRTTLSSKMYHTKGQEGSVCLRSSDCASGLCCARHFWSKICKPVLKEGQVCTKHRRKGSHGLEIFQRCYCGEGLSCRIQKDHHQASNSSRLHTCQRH
# Chain of Follistatin-related protein 3 (Homo sapiens) (O95633 whole entry, looked up): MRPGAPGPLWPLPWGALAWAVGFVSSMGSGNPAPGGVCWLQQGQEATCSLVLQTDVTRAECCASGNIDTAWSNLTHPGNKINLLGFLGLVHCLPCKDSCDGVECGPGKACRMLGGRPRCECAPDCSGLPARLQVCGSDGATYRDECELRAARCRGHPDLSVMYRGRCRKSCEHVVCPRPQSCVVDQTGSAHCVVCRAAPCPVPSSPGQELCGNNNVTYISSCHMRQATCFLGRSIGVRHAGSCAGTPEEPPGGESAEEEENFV
SMILES,composite z-score [1],composite z-score [2],composite z-score [3],z-score [4],composite z-score [5],composite z-score [6],composite z-score [7],composite z-score [8],composite z-score [9],composite z-score [10]
C=C(C(=O)CC[C@H](OC(=O)c1cccnc1)c1cccc(OCCO)c1)C(C)C,1.24,-0.061,0.125,1.76 (inactive),-0.64,-0.418,-0.792,-1.05,-0.878,1.16
C=C(/C(=C/C[C@@H](OC(=O)c1ccncc1)c1ccccc1OCCO)c1cc(C(=O)OC)ccc1OC)C(C)C,1.04,-0.223,-0.151,-1.25 (inactive),1.12,0.759,0.228,0.467,0.328,0.787
CC(C)(C)OC(=O)CC[C@]1(C(=O)O)N=C(c2ccc(OCCCO)cc2)O[C@H]1c1ccccc1,1.14,0.191,0.542,-1.32 (inactive),-0.272,-0.406,-0.329,-0.121,-0.517,0.734
C=CCN1C(=O)[C@@]2(O[C@@H](CCO)[C@H]([Si](C)(C)c3ccc(OC)cc3)[C@H]2C)c2cc(N3C(=O)c4ccccc4Oc4ccccc43)ccc21,1.07,-0.0987,0.0272,-3.3 (inactive),0.916,-0.229,-0.262,-0.0233,0.0911,0.0761
C=CCN1C(=O)[C@@]2(CCC(=O)OC(C)(C)C)N=C(c3ccc(OCCCO)cc3)O[C@H]2c2ccccc21,1.25,0.549,1,0.0157 (inactive),0.0195,1.13,0.217,0.792,0.116,1.4
O=C1c2ccccc2[C@](Cc2ccccc2I)(C(=O)NCc2ccccc2)[C@H](c2ccc(CO)cc2)N1C1CCCCC1,0.851,0.969,0.357,-0.216 (inactive),1.37,1.08,0.228,1.08,0.837,0.958
CC(C)CNC(=O)[C@@]1(c2ccc([N+](=O)[O-])cc2)CC(=O)N(C2CCCCC2)[C@@H]1c1ccc(CO)cc1I,1.67,0.349,0.641,-0.721 (inactive),0.489,-0.198,-0.519,-0.16,-0.477,0.138
CN1C(=O)C2C=CC(C(O)Cc3ccccc3)N(N(c3ccccc3)c3ccccc3)C2C1=O (stereo not given),0.86,0.46,0.733,0.653 (inactive),0.812,-0.227,-0.567,-0.068,-0.303,0.864
CCCc1cccc(=O)o1,0.521,-0.161,-0.401,-0.396 (inactive),0.215,1.04,-0.21,0.182,0.646,1.06
C=C(COC)/C(=C/C[C@@H](OC(=O)c1ccncc1)c1ccc(OCCO)cc1)c1cnc2ccccc2c1,0.212,0.0923,-0.0001,-0.275 (inactive),1.46,1.3,1.35,1.58,0.99,1.95
O=C1OCC=C[C@H]2OC34C=CCN(Cn5nnc6ccccc65)C(=O)[C@H]3N(CCCCCCO)C(=O)[C@@H]4[C@@H]12 (stereo not given in full),1.25,0.0374,0.538,0.434 (inactive),-0.577,0.0986,-0.896,-1.02,-0.566,0.955
COCC(=C=CC[C@H](O)c1cccc(OCCO)c1)C[C@H](O)c1ccccn1,0.543,0.161,-0.173,-1 (inactive),1.3,-0.214,-0.366,-0.0496,0.354,0.281
CO[C@H]1O[C@H](CO)[C@@H](OC(=O)c2ccc(Br)cc2)[C@@H]2OC(=O)[C@@H](Cc3ccc4ccccc4c3)C/C=C/C[C@H](Cc3ccc4ccccc4c3)C(=O)O[C@@H]12,0.995,0.463,0.769,-0.83 (inactive),0.429,0.548,-0.567,0.323,-0.54,0.588
O=C1O[C@@H](c2ccccc2)[C@@H](c2ccccc2)N2[C@@H](c3ccccc3OCCO)[C@]3(C(=O)Nc4ccc(C#CCCO)cc43)[C@@H](C(=O)N3CCN(c4ncccn4)CC3)[C@H]12,0.879,-0.0415,0.225,-1.09 (inactive),0.376,0.649,-0.022,0.315,0.464,-0.055
COc1ccc(NN2C(C(O)c3ccccn3)C=CC3C(=O)N(C4CCCCC4)C(=O)C32)cc1 (stereo not given),1.31,0.2,0.862,-1.44 (inactive),0.962,1.25,0.224,1.16,-0.39,0.627
CC(=O)n1cc(C(O)C2C=CC3C(=O)N(Cc4ccccc4)C(=O)C3N2n2cnnc2)c2ccccc21 (stereo not given),1.17,-0.0358,0.205,0.108 (inactive),-0.167,-0.243,-0.0707,0.19,0.12,0.713
CN(C)CCCNC(=O)[C@@H]1c2ccccc2C(=O)N(Cc2ccc(OC(F)(F)F)cc2)[C@H]1c1ccc(CO)cc1,1.33,-0.115,0.56,0.0681 (inactive),0.0228,0.887,-0.617,0.351,0.0558,0.561
[N-]=[N+]=NCc1ccccc1[C@H]1OC(c2ccc(OCCCO)cc2)=N[C@@]1(CCS(=O)(=O)c1ccccc1)C(N)=O,1.37,0.605,1.07,-0.503 (inactive),1.5,1.1,-0.216,0.441,-0.0333,1.29
C=C(COC)/C(=C/C[C@@H](OC(=O)c1ccncc1)c1cccc(OCCO)c1)c1cnc2ccccc2c1,-0.0365,0.432,0.347,-1.36 (inactive),1.48,1.3,1.65,1.65,0.769,1.81
O=C1OCCC=C[C@H]2OC34C=CCN(c5ccc(Cl)cc5)C(=O)[C@H]3N(CCCCCO)C(=O)[C@@H]4C12 (stereo not given in full),1.87,-0.0263,0.255,-0.443 (inactive),-0.315,0.0788,-0.935,-0.713,-0.172,0.883
CC[C@@H]1[C@H]2C3C(=O)N(CC)C(=O)C3CC(=O)[C@H]2[C@H](c2ccc(C)cc2)N1S(=O)(=O)c1ccc(C)cc1 (stereo not given in full),1.11,0.415,0.46,0.16 (inactive),0.894,1.27,0.183,0.955,0.0029,0.617
CC1CC/C=C\[C@H]2OC34C=CCN(CCN5CCOCC5)C(=O)[C@H]3N(CCO)C(=O)[C@@H]4C2C(=O)O1 (stereo not given in full),-0.778,-0.31,0.293,-0.81 (inactive),-0.992,-0.831,-0.707,-0.781,-0.137,0.761
C=C1C2CC3C(=C4C(CO[C@@H]4[C@H]4CCCN4S(=O)(=O)c4ccccc4[N+](=O)[O-])C4C(=O)N(C)C(=O)C34)CC2C(=O)N1C (stereo not given in full),0.201,-0.2,-0.427,0.194 (inactive),0.475,0.0168,-0.0553,0.157,0.298,0.689
CCOc1cc(C(O)C2C=CC3C(=O)N(C)C(=O)C3N2N2CCCCC2)ccc1O (stereo not given),1.56,0.637,0.101,0.377 (inactive),0.264,-0.37,0.287,0.276,0.164,0.898
COC(=O)[C@]1(CCS(=O)(=O)c2ccccc2)N=C(c2ccc(OCCCO)cc2)O[C@@H]1c1ccccc1CN=[N+]=[N-],1.24,0.366,0.763,1.08 (inactive),0.63,1.28,0.231,0.702,0.0636,0.681
O=C(N1CCCCC1)[C@@]1(Cc2ccccc2)COC(c2ccc(OCCCO)cc2)=N1,1.48,1.11,1.25,0.419 (inactive),1.44,0.705,-0.153,0.12,-0.275,0.691

# Reference: PubChem BioAssay
